Test results: the supplement of paper PMC8975748
Structures can show the parent of a compound that is named as a salt.

What follows are compounds tested on Saccharomyces cerevisiae BY4741 SeMeCo community (assay: z-score of subpopulation abundance vs DMSO median, subpopulation auxotrophic for HLUM; higher = larger share of this subpopulation than in DMSO controls). Settings: 10 µM; 24 h; SM minimal medium; subpopulation (auxotrophy): HLUM.
Method: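 Fluorescent four-plasmid SeMeCo (self-establishing metabolically cooperating S. cerevisiae BY4741 community; plasmids pH-mRuby2, pL-mWasabi, pU-eCFP, pM-TagRFP657) was grown 24 h in minimal SM medium with each Selleck FDA-approved drug at 10 µM in 384-well plates. Cells were fixed and imaged by high-content confocal microscopy. For each auxotrophic subpopulation (and the prototroph), a z-score gives the deviation from the DMSO vehicle-control population median.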

| Compound | z-score of subpopulation abundance |
| --- | --- |
| NC(=O)CN1CCCC1=O [Piracetam] | 0.98 |
| C=C(C)[C@H]1Cc2c(ccc3c2O[C@@H]2COc4cc(OC)c(OC)cc4[C@@H]2C3=O)O1 [Rotenone (Barbasco)] | 0.56 |
| Nc1ccncc1 [4-Aminopyridine] | -0.46 |
| CCCN1C[C@H](CSC)C[C@@H]2c3cccc4[nH]cc(c34)C[C@H]21 [Pergolide Mesylate] | -0.1 |
| N#Cc1nn(-c2c(Cl)cc(C(F)(F)F)cc2Cl)c(N)c1[S+]([O-])C(F)(F)F (centres undefined) [Fipronil] | -0.22 |
| CC[C@@H](C(N)=O)N1CCCC1=O [Levetiracetam] | -0.38 |
| CC1(C)SC2C(N)C(=O)N2C1C(=O)O (centres undefined) [6-Aminopenicillanic acid] | -0.72 |
| CC(=O)OCC1=C(C(=O)O)N2C(=O)C(N)C2SC1 (centres undefined) [7-Aminocephalosporanic acid] | -0.76 |
| CC[C@H]1CN2CC[C@]3(C(=O)Nc4ccccc43)[C@@H]2C[C@@H]1/C(=C\OC)C(=O)OC [Rhynchophylline] | 0 |
| C[CH2][Hg][S]c1ccccc1C(=O)[O-].[Na+] [Thimerosal] | 63.5 |
| CC(C)(O)C(Cl)(Cl)Cl [Chlorobutanol] | -0.06 |
| Oc1cc(Cl)ccc1Oc1ccc(Cl)cc1Cl [Triclosan] | 2.06 |
| CN1C(=O)COc2c(C(=O)NC3CN4CCC3CC4)cc(Cl)cc21 (centres undefined) [Azasetron HCl] | 0.19 |
| CN1[C@@H]2CC[C@H]1C[C@@H](OC(=O)C(CO)c1ccccc1)C2 (some centres undefined) [Atropine sulfate monohydrate] | -0.85 |
| C=CCN1C[C@H](C(=O)N(CCCN(C)C)C(=O)NCC)C[C@@H]2c3cccc4[nH]cc(c34)C[C@H]21 [Cabergoline] | 0.78 |
| CN[C@@H]1[C@@H](O)[C@@H](O[C@@H]2[C@@H](O)[C@H](O[C@H]3O[C@H]([C@@H](C)O)[C@@H](O)[C@H](O)[C@H]3N)[C@@H](N)C[C@H]2N)OC[C@]1(C)O [Geneticin (G418 Sulfate)] | -0.56 |
| COc1ccc2c(c1)[C@]13CCCC[C@@H]1[C@H](C2)N(C)CC3 [Dextromethorphan hydrobromide hydrate] | -0.5 |

| Compound | z-score of subpopulation abundance |
| --- | --- |
| C[C@@H]1O[C@@H](O[C@H]2C[C@@H](O)[C@]3(CO)[C@H]4[C@H](O)C[C@]5(C)[C@@H](C6=CC(=O)OC6)CC[C@]5(O)[C@@H]4CC[C@]3(O)C2)[C@H](O)[C@H](O)[C@H]1O [Ouabain] | -0.91 |
| CCCCCCCCCCCCCCCC[n+]1ccccc1 [Cetylpyridinium Chloride] | 49.4 |
| COc1ccc(C=O)cc1 [p-Anisaldehyde] | -0.16 |
| Oc1cccc2cccnc12 [8-Hydroxyquinoline] | 0.11 |
| O=C(O[C@H]1C[N+]2(CCCOc3ccccc3)CCC1CC2)C(O)(c1cccs1)c1cccs1 [Aclidinium Bromide] | -0.18 |
| CN1[C@@H]2C[C@@H](OC(=O)[C@H](CO)c3ccccc3)C[C@H]1[C@@H]1O[C@@H]12 [Scopolamine HBr trihydrate] | -0.22 |
| CN1[C@@H]2CC[C@H]1C[C@@H](OC(=O)[C@H](CO)c1ccccc1)C2 [Hyoscyamine] | 0.62 |
| CCC1=C[C@H]2CN3CCc4c([nH]c5ccccc45)[C@](C(=O)OC)(C2)[C@H]13 [Catharanthine] | -0.22 |
| CN(C)[C@@H]1C(=O)C(C(N)=O)=C(O)[C@@]2(O)C(=O)C3=C(O)c4c(O)cccc4[C@@](C)(O)[C@H]3C[C@@H]12 [Tetracycline HCl] | -0.58 |
| COC(=O)C1=CCCN(C)C1 [Arecoline HBr] | -0.09 |
| Cn1cc(C2=C(c3cn(C4CCN(Cc5ccccn5)CC4)c4ccccc34)C(=O)NC2=O)c2ccccc21 | -0.35 |
| CC(=O)O[C@H]1C[C@@H]2CC[C@@H]3[C@H](CC[C@@]4(C)[C@H]3C[C@H]([N+]3(C)CCCCC3)[C@@H]4OC(C)=O)[C@@]2(C)C[C@@H]1[N+]1(C)CCCCC1 [Pancuronium dibromide] | -0.93 |
| Cc1cc(C(C#N)c2ccc(Cl)cc2)c(Cl)cc1NC(=O)c1cc(I)cc(I)c1O (centres undefined) [Closantel] | 0.27 |
| CN(C)[C@@H]1C(=O)C(C(N)=O)=C(O)[C@@]2(O)C(=O)C3=C(O)c4c(O)cccc4[C@@](C)(O)[C@H]3[C@H](O)[C@@H]12 [Oxytetracycline (Terramycin)] | 0.26 |
| CC[N+](C)(CC)CCOC(=O)C(O)(c1ccccc1)c1ccccc1 [Methylbenactyzine Bromide] | -1.18 |
| C[N+](C)(C)CCCCCCCCCC[N+](C)(C)C [Decamethonium Bromide] | -0.4 |
| CC(C)N(CCC(C(N)=O)(c1ccccc1)c1ccccn1)C(C)C (centres undefined) [Disopyramide] | 0.82 |
